In PubChem BioAssay AID720706 (Broad Institute, 2013):
Among all 350,000 compounds or so, about 5,500 (1.6%) were called active.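 How the source made its calls: active means significant combined selectivity score with lowered wild-type GFP, culture density cut under 30%, mutant RFP and density less affected; inactive means any of these conditions unmet.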 What follows is part of a selection rich in actives, with near analogues and random picks from the rest.

Test: GFP drop in mixed WT/humanized-ribosome E. coli culture – GFP/RFP fluorescence, OD600, single point, bacterial rRNA inhibitor project, primary screen (AID 720706)
Settings: E. coli WT GFP vs humanized-ribosome RFP mutants, 24 h; GFP signal change (wild-type ribosome): stronger effect = lower value, DMSO median 0, no signal -100; OD600 change: measured here: OD600 growth, DMSO median 0, no signal -100; RFP signal change: measured here: RFP humanized mutant strains, DMSO median 0, no signal -100, concentration not given here
For `COc1ccccc1CNC(=O)C[C@@H]1C[C@H]2c3cc(NC(=O)CN(C)C)ccc3O[C@H]2[C@@H](CO)O1`, the GFP signal change (wild-type ribosome) was 0.305% (inactive), the OD600 change was -4.08% and the RFP signal change was -3.75%. For `COc1ccc(C(=O)C2CCCN(Cc3cccn3-c3ccccn3)C2)c(C)c1` (stereo not given), the GFP signal change (wild-type ribosome) was -15.2% (inactive), the OD600 change was -23% and the RFP signal change was 0.721%. With `O=C1CN(S(=O)(=O)Cc2ccccc2)C[C@@H]2[C@@H](c3ccc(C#Cc4cccc(F)c4)cc3)[C@@H](CO)N12` the GFP signal change (wild-type ribosome) was -6.58% (inactive), the OD600 change was -36.6% and the RFP signal change was 26.9%. For `CC(NC(=O)c1ccco1)c1ccc2c(c1)OCO2` (stereo not given), the GFP signal change (wild-type ribosome) was -0.41% (inactive), the OD600 change was 4.91% and the RFP signal change was -2.06%. In the case of `CC[C@]1(C(=O)OC)[C@H]2C(=O)N(Cc3ccccc3)C(=O)[C@H]2[C@H]2CN=C(SCc3ccc(C#N)cc3)N21`, the GFP signal change (wild-type ribosome) is reported as -22.2% (active), the OD600 change is reported as -6.29% and the RFP signal change is reported as 8.89%. With `C[C@@H]1CN([C@H](C)CO)C(=O)c2cccc(NC(=O)CCCCCC(=O)Nc3ccccc3N)c2O[C@H]1CN(C)CC1CCCCC1` the GFP signal change (wild-type ribosome) was -16.1% (inactive), the OD600 change was -30.3% and the RFP signal change was -6.11%. In the case of `COc1cccc(C(NC(C)=O)c2nc(-c3cnc4ccccc4c3)cs2)c1` (stereo not given), the GFP signal change (wild-type ribosome) is reported as 1.07% (inactive), the OD600 change is reported as 7.87% and the RFP signal change is reported as -4.72%. With `C[C@@H]1CCCCO[C@H](CN(C)S(=O)(=O)c2ccccc2)[C@@H](C)CN([C@H](C)CO)C(=O)c2cc(NC(=O)Nc3ccc(F)cc3)ccc2O1` the GFP signal change (wild-type ribosome) was 4.23% (inactive), the OD600 change was 5.59% and the RFP signal change was -0.807%. In the case of `S=C(NCC1CCCO1)N1CCN(c2ccc(Cl)c(Cl)c2)CC1` (stereo not given), the GFP signal change (wild-type ribosome) is reported as -56.8% (inactive), the OD600 change is reported as -79.1% and the RFP signal change is reported as -18.4%. In the case of `CC(C)C#Cc1ccc2c(c1)O[C@@H](CN(C)C(=O)CN(C)C)[C@@H](C)CN([C@H](C)CO)S2(=O)=O`, the GFP signal change (wild-type ribosome) is reported as 2.76% (inactive), the OD600 change is reported as 1.18% and the RFP signal change is reported as -1.07%. For `S=C(Nc1ccc(Cl)cc1Cl)N1CCCC1`, the GFP signal change (wild-type ribosome) was -29.6% (active), the OD600 change was 3.51% and the RFP signal change was -5.19%. In the case of `O=C1Nc2ccccc2NC(c2ccc3c(c2)OCO3)=C1N(Cc1ccc(F)cc1)C(=O)c1ccco1`, the GFP signal change (wild-type ribosome) is reported as -28.3% (active), the OD600 change is reported as -22.6% and the RFP signal change is reported as 8%. With `COc1ccc(/C=C/C(=O)Nc2cccnc2)cc1OC` the GFP signal change (wild-type ribosome) was -20.8% (active), the OD600 change was -6.64% and the RFP signal change was -4.77%. For `Cc1ccccc1S(=O)(=O)NC(=O)C1(C)CCN1C(=O)C1(c2ccccc2)CCCC1` (stereo not given), the GFP signal change (wild-type ribosome) was -6.4% (inactive), the OD600 change was 0.03% and the RFP signal change was -0.676%. In the case of `c1ccc(COc2nsnc2N2CCOCC2)cc1`, the GFP signal change (wild-type ribosome) is reported as 0.165% (inactive), the OD600 change is reported as -14.3% and the RFP signal change is reported as -6.39%. With `COc1ccc(OC)c(-c2csc(NC(=O)COC(=O)C3CC3)n2)c1` the GFP signal change (wild-type ribosome) was -18% (active), the OD600 change was -4.55% and the RFP signal change was 5.3%. In the case of `Cc1cccc(NC(=S)NCCc2ccc(Cl)cc2)c1C`, the GFP signal change (wild-type ribosome) is reported as -5.8% (inactive), the OD600 change is reported as -24.2% and the RFP signal change is reported as 6.65%. In the case of `CCC(=O)Nc1ccc2c(c1)nc(CCN1CCN(c3ccccn3)CC1)n2C`, the GFP signal change (wild-type ribosome) is reported as 4.56% (inactive), the OD600 change is reported as 7.29% and the RFP signal change is reported as 1.64%. For `CN(C)C(=S)Nc1ccc(Br)cc1Cl`, the GFP signal change (wild-type ribosome) was -21.3% (active), the OD600 change was -3.38% and the RFP signal change was -5.33%. For `COc1ccc(/C=C2/CCCc3ccccc3C2=O)cc1`, the GFP signal change (wild-type ribosome) was -37.4% (inactive), the OD600 change was -62.5% and the RFP signal change was -10.8%. For `COc1ccccc1C#Cc1ccc2c(c1)O[C@H](CN(C)Cc1cccnc1)[C@@H](C)CN([C@H](C)CO)S2(=O)=O`, the GFP signal change (wild-type ribosome) was -5.86% (inactive), the OD600 change was -7.99% and the RFP signal change was 4.04%. With `CN(O)C(=S)c1ccccc1` the GFP signal change (wild-type ribosome) was -58% (inactive), the OD600 change was -75.2% and the RFP signal change was -15%. In the case of `CO[C@H]1CN(C)C(=O)c2ccc(NC(C)=O)cc2OC[C@@H](C)N(C(=O)CN(C)C)C[C@@H]1C`, the GFP signal change (wild-type ribosome) is reported as -1.24% (inactive), the OD600 change is reported as 6.54% and the RFP signal change is reported as -4.25%. In the case of `O=C(c1ccccn1)N1CC(=O)N2[C@H](CO)[C@H](c3ccc(C#CCc4ccccc4)cc3)[C@H]2C1`, the GFP signal change (wild-type ribosome) is reported as 1.93% (inactive), the OD600 change is reported as -4.41% and the RFP signal change is reported as -3.49%. In the case of `CS(=O)(=O)Nc1ccc2c(c1)[C@@H]1C[C@H](CC(=O)NCc3ccccn3)O[C@@H](CO)[C@@H]1O2`, the GFP signal change (wild-type ribosome) is reported as 2.36% (inactive), the OD600 change is reported as -0.375% and the RFP signal change is reported as 1.41%. With `COc1cc(/C=N/NC(=S)Nc2cccnc2)cc(OC)c1O` the GFP signal change (wild-type ribosome) was 1.59% (inactive), the OD600 change was 0.97% and the RFP signal change was -1.01%. In the case of `COCC(=O)Nc1ccc2c(c1)C(=O)N(C)C[C@@H](OC)[C@@H](C)CN(CC1CCCCC1)[C@@H](C)CO2`, the GFP signal change (wild-type ribosome) is reported as 0.911% (inactive), the OD600 change is reported as 5.47% and the RFP signal change is reported as -0.068%. With `CC(C)(C)c1ccc(S(=O)(=O)NCC2CCN(C(=O)C(=O)c3cc4ccccc4o3)CC2)cc1` the GFP signal change (wild-type ribosome) was -0.31% (inactive), the OD600 change was 0.126% and the RFP signal change was 0.99%. With `O=C(Nc1ccccc1F)N[C@H]1CC[C@@H](CCNS(=O)(=O)c2ccc(F)cc2)O[C@@H]1CO` the GFP signal change (wild-type ribosome) was 0.53% (inactive), the OD600 change was -4.9% and the RFP signal change was 0.665%. With `CCCCN1CC(C)(C)[C@H](CC(=O)Nc2ccc(Br)cc2)C1=O` the GFP signal change (wild-type ribosome) was -12.6% (inactive), the OD600 change was -27.4% and the RFP signal change was -4.18%. With `COc1ccc2c3c(n(C)c2c1)[C@@H](CO)NCC31CCN(CC2CC2)CC1` the GFP signal change (wild-type ribosome) was 8.18% (inactive), the OD600 change was 22.6% and the RFP signal change was -3.19%. For `COc1ccc(NC(=O)Nc2ccc3c(c2)C(=O)N([C@H](C)CO)C[C@@H](C)[C@H](CN(C)CC2CCCCC2)OCCCC[C@@H](C)O3)cc1`, the GFP signal change (wild-type ribosome) was 2.06% (inactive), the OD600 change was -1.06% and the RFP signal change was 2.56%. For `Cc1ccc(Cn2nnc3c(=O)[nH]c(C4CCN(S(=O)(=O)/C=C/c5ccccc5)CC4)nc32)cc1`, the GFP signal change (wild-type ribosome) was -1.02% (inactive), the OD600 change was -8.59% and the RFP signal change was 5.14%. For `C[C@@H]1CN([C@@H](C)CO)C(=O)Cc2cc(NS(=O)(=O)c3ccc(Cl)cc3)ccc2O[C@H]1CN(C)C(=O)Nc1cccc2ccccc12`, the GFP signal change (wild-type ribosome) was -0.7% (inactive), the OD600 change was -5.33% and the RFP signal change was 1.87%. For `CCn1c(CNC(=O)c2cc(OC)c(OC)c(OC)c2)cc2cc(C)ccc21`, the GFP signal change (wild-type ribosome) was 15.4% (inactive), the OD600 change was 1.59% and the RFP signal change was -1.24%. For `Cn1cc(C2OC(=O)c3ccccc32)c2ccccc21` (stereo not given), the GFP signal change (wild-type ribosome) was -10.5% (active), the OD600 change was -18.9% and the RFP signal change was -4.84%. For `CCS(=O)(=O)N1CC(=O)N2[C@H](C1)[C@@H](c1ccc(C#Cc3ccc(F)cc3)cc1)[C@@H]2CO`, the GFP signal change (wild-type ribosome) was -26.6% (inactive), the OD600 change was -55.5% and the RFP signal change was 8.02%. In the case of `COc1cccc(OC)c1C(=O)NC(=S)NCc1ccco1`, the GFP signal change (wild-type ribosome) is reported as 10.3% (inactive), the OD600 change is reported as 5.07% and the RFP signal change is reported as -0.715%. With `O=C(C[C@@H]1CC[C@@H](NC(=O)C2CCOCC2)[C@H](CO)O1)Nc1ccc(-c2ccccc2)cc1` the GFP signal change (wild-type ribosome) was -6.86% (inactive), the OD600 change was -2.81% and the RFP signal change was -1.67%. In the case of `CC(=O)c1cccc(NC(=O)C2CCN(C(=O)c3ccccc3Cl)CC2)c1`, the GFP signal change (wild-type ribosome) is reported as 0.045% (inactive), the OD600 change is reported as 1.11% and the RFP signal change is reported as 1.46%.
